E coli growth-1 – E. coli V3065 growth inhibition, primary screen, counter-screen for AddAB inhibitor project, absorbance, OD600. inhibition, % at 11.9 µM. 0.27% of 330,000 active. 18 h. AID 449728, 2010;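 active = inhibition above the campaign's mean inhibition across all tested compounds plus 3 SD, cut at about 9.9% in these data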;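 note: uninfected addAB+ strain grown without phage in ampicillin broth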
phage Ecoli inh – growth loss of phage-infected E. coli, primary screen, RecBCD inhibitor project, absorbance, with phage, HTS | inhibition, % at 11.9 µM | 0.26% of 360,000 active | AID 651602, 2012; in the data active = inhibition above about 11%
AI-2 QS modul – Vibrio harveyi AI-2 quorum sensing modulators, primary screen, JMH597 strain, luminescence/OD600 ratio. activity change, % at 7.5 µM. 0.4% of 300,000 active. AID 2094, 2009. Vibrio harveyi JMH597 AI-2 luminescence/OD600 ratio, 9 h; stronger effect = lower value; strain lacks LuxN and CqsS sensors; 0 = neutral-control median; in the data active = activity change below about -75%, passing the limit was not always enough;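 note: luminescence divided by OD600 gain over 9 h not by final OD600 alone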
E coli growth-2 – E. coli growth inhibition, primary screen, OD600; OD600 absorbance (test concentration not listed); 0.21% of 330,000 active; Escherichia coli growth, 23 h; stronger effect = lower value;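 active = OD600 absorbance below the run mean of sample wells minus 3.6 SD, in any replicate, cut at about 0.56 in these data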
Tat transport – E. coli Tat export inhibitors, primary screen, MC4100, TorA-mCherry reporter, fluorescence, single point; inhibition, % at 10 µM; 0.036% of 340,000 active;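 active = mean replicate inhibition at least 50% and at least half of replicates individually reaching 50%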;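 note: exported cargo escapes ClpAP degradation while cytoplasmic cargo is degraded and loses fluorescence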
AddAB inh – growth inhibition of E. coli expressing H. pylori AddAB, primary screen, AddAB inhibitor project, absorbance; inhibition, % at 11.9 µM; 0.29% of 330,000 active; AID 435030, 2010; in the data active = inhibition above about 12%
AddAB confirm – growth loss of phage-infected E. coli expressing H. pylori AddAB, confirmation, AddAB inhibitor project, absorbance, E. coli V3065, T4 phage, triplicate | shares compounds with AddAB inh | OD; T4 phage with gene 2 nonsense mutations | inhibition, % at 11.9 µM | 64% of 880 active | AID 488942, 2010;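 active = mean inhibition above a set limit taken from the earlier primary screen, cut at about 13% in these data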;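 note: higher means less bacterial growth since AddAB block lets phage replicate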
RecBCD counter – growth loss of RecBCD+ E. coli with mutant T4 phage, counter-screen for AddAB inhibitor project, absorbance, V66 E. coli. inhibition, % at 11.9 µM. shares compounds with AddAB inh. OD growth. AID 488955, 2010. 73% of 880 active;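 active = mean inhibition above the mean of solvent-only control wells plus 3 SD, cut at about 4% in these data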;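 note: optical density read after an 18 h incubation at 37 °C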
bact viab count – bacterial viability inhibition counter-screen, confirmation, counter-screen for AddAB inhibitor project, absorbance. shares compounds with AddAB inh. 35% of 880 active. absorbance (AddAB counterscreen). inhibition, % at 11.9 µM; in the data active = inhibition above about 25%
RecBCD conf – growth loss of phage-infected RecBCD+ E. coli, confirmation, RecBCD inhibitor project, absorbance, E. coli V66, T4 gene 2 phage | AID 651982, 2013 | shares compounds with phage Ecoli inh | E. coli V66 + T4 2- phage, growth OD | 45% of 890 active | inhibition, % at 11.9 µM;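 active = mean inhibition over triplicates exceeding the hit threshold derived in the original primary screen, cut at about 11% in these data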
Ecoli viability – E. coli viability inhibition, counter-screen for RecBCD inhibitor project, absorbance, high throughput | inhibition, % at 11.9 µM | shares compounds with phage Ecoli inh | 29% of 890 active | absorbance (OD) growth; in the data active = inhibition above about 20%;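 note: E. coli strain V66 grown with compound alone and no phage infection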
AddAB counter – growth loss of phage-infected AddAB-carrying E. coli, confirmation, counter-screen for RecBCD inhibitor project, absorbance, E. coli V3065, T4 phage. E. coli expressing H. pylori AddAB + T4 phage, OD growth; gene 2 mutant T4, recBCD-deleted host. AID 651984, 2013. shares compounds with phage Ecoli inh. 45% of 890 active. inhibition, % at 11.9 µM;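 active = mean inhibition above the solvent-only control wells' mean plus 3 SD, cut at about 22% in these data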;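 note: higher means less bacterial growth from phage killing when AddAB is blocked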
Hits are given with their value; – = inactive; · = no result given. Only some compounds are listed: those with a hit (about 0.79% of all), similar ones and a draw of the others.

SMILES | E coli growth-1 | phage Ecoli inh | AI-2 QS modul | E coli growth-2 | Tat transport | AddAB inh | AddAB confirm | RecBCD counter | bact viab count | RecBCD conf | Ecoli viability | AddAB counter
COc1cccc(NC(=O)COC(=O)Cc2ccc(Br)cc2)c1 | – | – | – | – | – | – | · | · | · | · | · | ·
COc1ccc2nc(NC(=O)C3COc4ccccc4O3)sc2c1 (configuration not stated) | – | – | – | – | – | – | · | · | · | · | · | ·
COc1ccc(Cc2c(N)nc(C)nc2N)cc1 | – | – | – | – | – | – | · | · | · | · | · | ·
CCCCN(CCCC)C(=O)c1cn(CC)c2cc(N3CCN(C)CC3)c(F)cc2c1=O | 101.5 | 98.2 | – | 0.0485 | 71.2 | 102.1 | 104.0 | 102.1 | 103.2 | 100.0 | 101.2 | 100.1
Cc1nn(CC(=O)N(C)C)c(=O)c2ccccc12 | – | – | – | – | – | – | · | · | · | · | · | ·
O=C(NNC(=O)C1CCN(S(=O)(=O)c2ccccc2)CC1)c1ccccc1O | – | – | – | – | – | – | · | · | · | · | · | ·
O=c1cc2oc3cc(O)c(O)cc3c(-c3ccccc3[N+](=O)[O-])c-2cc1O | 12 | 11 | – | – | – | 13 | – | 12 | – | – | – | –
O=C(NC(NC(=S)Nc1ccc(Cl)c(Cl)c1)C(Cl)(Cl)Cl)c1ccco1 (configuration not stated) | 14.1 | 13.7 | – | – | – | 14.4 | 20.2 | 12.7 | – | – | – | –
Cc1cccc(NC(=O)c2ccc([N+](=O)[O-])o2)n1 | 38 | 16 | -89 | 0.53 | – | 30 | 100 | 13 | 40 | – | – | 61
COc1ccccc1C(=O)NNC(=S)NC(=O)c1cccs1 | – | – | – | · | – | – | · | · | · | · | · | ·
O=C(NN=Cc1ccccn1)c1cc([N+](=O)[O-])cc([N+](=O)[O-])c1 | · | · | · | – | · | · | · | · | · | · | · | ·
CS(=O)(=O)c1ccc([C@@H](O)[C@@H](CF)NC(=O)C(Cl)Cl)cc1 | 85 | 85 | · | · | 147 | 84 | 87 | 90 | 87 | 92 | 94 | 84
N#Cc1cn(Cc2ccccc2)c(=O)[nH]c1=O | – | – | – | – | – | – | · | · | · | · | · | ·
C=CCNC(=S)N/N=C(\C)c1ccccn1 | 30 | 38 | – | · | – | 31 | 31 | 29 | 25 | 27 | 34 | 32
Cc1cc(C)c2c(N=NN(C)C)[nH]nc2n1 | 78 | 14 | – | – | – | 39 | 97 | 8.6 | 54 | 12 | – | 70
Cc1ccc(C(=O)NC(=Cc2cccnc2)C(=O)NCc2ccco2)cc1 | · | · | · | – | · | · | · | · | · | · | · | ·
CC(=NNC(=O)c1ccoc1C)c1cccc2ccccc12 | · | · | · | – | · | · | · | · | · | · | · | ·

Assay outcomes (PubChem)
